# Only some compounds are listed: those with a hit (about 3.1% of all), similar ones and a draw of the others.
# ATG4B inhibitor = ATG4B protease inhibitors, primary screen, biochemical, fluorescence, uHTS | Cysteine protease ATG4B (Homo sapiens), Q9Y4P1 | ATG4B cleavage of LC3-PLA2, NBD-HPC fluorescence, 1 h | inhibition, % at 8.33 µM | 340,000 compounds, 0.51% hits; in the data active = inhibition above about 40%
# PREPL inh = PREPL enzyme inhibitors, primary screen, biochemical, fluorescence polarization. recombinant PREPL, fluorescence polarization activity-based probe. Prolyl endopeptidase-like (Homo sapiens), Q4J6C6. 320,000 compounds, 0.68% hits. inhibition, % at 5.96 µM; in the data active = inhibition above about 43%
# MEKK2mut PB1 HTS = MEK5 binding signal on mutant MEKK2 PB1, primary screen, biochemical, multiplex bead flow cytometry, Alexa488-MEK5; Alexa488-MEK5 binding to MEKK2 mutant; percent response, % at 10 µM; 290,000 compounds, 0.35% hits; AID 1530, 2009; in the data active = percent response above about 24%, passing the limit was not always enough
# MEKK2 WT-MEK5 = modulators of MEK5 binding to wildtype MEKK2, primary screen, biochemical, multiplex bead flow cytometry, Alexa488-MEK5 | binding response (% of control), % at 10 µM | 290,000 compounds, 1.1% hits | Alexa488-MEK5 binding to MEKK2 WT; actives lie on both sides; in the data active = binding response below about 67% or above about 130%
# UBC13 polyUb = UBC13 polyubiquitin chain formation inhibitors, primary screen, biochemical, TR-FRET, uHTS. inhibition, % at 20 µM. 330,000 compounds, 0.47% hits. AID 485273, 2010; in the data active = inhibition above about 45%, passing the limit was not always enough
# Target sequence (P61088 whole entry, looked up): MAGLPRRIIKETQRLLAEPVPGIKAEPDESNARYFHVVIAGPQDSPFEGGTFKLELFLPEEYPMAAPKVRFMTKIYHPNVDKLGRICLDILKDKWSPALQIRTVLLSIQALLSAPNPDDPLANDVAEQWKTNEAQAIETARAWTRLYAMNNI
# MEKK3 PB1 HTS = modulators of MEKK3-MEK5 PB1 binding, primary screen, biochemical, wildtype MEKK3, multiplex bead flow cytometry, Alexa488-MEK5; 290,000 compounds, 1.4% hits; binding response (% of control), % at 10 µM; AID 1529, 2009; bead-based flow cytometry, Alexa488-MEK5 binding to MEKK3; actives lie on both sides; 0 = blocked by unlabeled MEK5, 100 = vehicle;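 active = binding response more than 3 SD above or below the average of its plate-row segment, actives on both sides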;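 note: Alexa488 bead fluorescence after subtracting the streptavidin-only scavenger bead signal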
# ATG4B conf = ATG4B protease inhibitors, retest, confirmation, biochemical, fluorescence, single concentration; 320 compounds, 92% hits; ATG4B protease fluorescent substrate cleavage assay; shares compounds with ATG4B inhibitor; inhibition, % at 8.33 µM; AID 504757, 2011; in the data active = inhibition above about 39%
# PLA2 ctr = PLA2 enzyme inhibition, counter-screen for ATG4B inhibitor project, biochemical, single concentration, uHTS hits. shares compounds with ATG4B inhibitor. purified PLA2, NBD-C6-HPC fluorescence, 45 min. inhibition, % at 8.33 µM. 1,600 compounds, 66% hits. AID 588402, 2011; in the data active = inhibition above about 50%
# Target sequence (P04054 whole entry, looked up): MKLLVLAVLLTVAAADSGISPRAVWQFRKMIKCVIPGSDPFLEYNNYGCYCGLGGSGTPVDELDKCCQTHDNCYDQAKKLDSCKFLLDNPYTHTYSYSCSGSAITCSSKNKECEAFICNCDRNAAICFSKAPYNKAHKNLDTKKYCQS
# Hits are given with their value; i = inactive; nt = no result given.
SMILES,ATG4B inhibitor,PREPL inh,MEKK2mut PB1 HTS,MEKK2 WT-MEK5,UBC13 polyUb,MEKK3 PB1 HTS,PLA2 ctr,others
N/C(=N/O)c1ccccc1N1CCC(Cc2ccccc2)CC1,40,i,i,i,i,i,58,
O=C(c1ccccc1)N1CCN=C1SCc1ccc([N+](=O)[O-])cc1,i,i,i,i,i,i,nt,
COc1cccc(/C=N/Nc2nc(Nc3ccc([N+](=O)[O-])cc3)nc(N3CCCC3)n2)c1O,i,i,i,i,i,i,nt,
CCOC(=O)N1CCN(Cc2nc3cc(NC(=O)c4cccs4)ccc3n2CC)CC1,i,i,i,i,i,i,nt,
COc1cccc(CNC(=O)COC(=O)c2cc([N+](=O)[O-])ccc2N2CCCC2)c1,i,i,nt,nt,i,nt,nt,
O=C(CCN1C(=O)/C(=C/c2ccccc2Cl)SC1=S)Nc1ccccc1C(=O)O,58,i,i,i,i,i,51,
Cc1ccc(C)c(C(C)NC(=S)NCc2ccc(F)cc2)c1 (stereo not given),49,i,i,i,i,i,50,
CCSc1nnc(NC(=O)CSc2nnc(Cc3cccn3C)n2CCc2ccccc2)s1,58,i,i,i,i,i,52,
O=C(NCC(=O)N1CCN(C(c2ccccc2)c2ccccc2)CC1)c1ccccc1F,i,i,i,i,i,i,nt,
CC(C)(C)c1ccc(OCc2ccc(C(=O)N/N=C3\CC4CC=CC34)cc2)cc1 (stereo not given),49,i,i,i,i,i,56,
CCn1c(SCC(=O)NCCc2ccccc2)nc2sc3c(c2c1=O)CCN(C)C3,i,i,i,i,i,i,nt,
O=C(/C=C/c1ccc(Cl)cc1Cl)N1CCN(c2ccccc2[N+](=O)[O-])CC1,53,i,i,i,i,i,60,
O=C(O)c1cccc2c(-c3ccccc3)c(-c3ccccc3)[nH]c12,69,i,i,i,i,i,75,
CNc1ccccc1C(=O)OCC(=O)c1ccccc1,i,i,i,i,i,i,nt,
O=C(Nc1c(Cl)cccc1Cl)c1cc(-c2ccco2)on1,43.3,i,i,i,i,i,i,ATG4B conf=66.5
CC(=O)NS(=O)(=O)c1ccc(NC(=O)c2cc3c(=O)n4ccccc4nc3s2)cc1,i,i,i,i,i,i,nt,
CCOc1cc(/C=C2\CCC/C(=C\c3cc(Cl)c(O)c(OCC)c3)C2=O)cc(Cl)c1O,44.4,i,i,i,i,i,50.6,
O=C(Oc1c(-c2ccccc2)c(=O)n2c3c(cccc13)CC2)c1ccc(Cl)cc1,62.2,i,i,i,i,i,67.0,
Cc1ccnc2nc(C(=O)OCC(=O)NCc3cccc(Cl)c3)nn12,i,i,nt,nt,i,nt,nt,
COC(=O)c1ccccc1NC(=O)NCc1c(C)nn(C)c1C,i,i,i,i,i,i,nt,
C=CCOc1ccc(CN(C)CC(O)COc2ccc(CCC(C)=O)cc2)cc1 (stereo not given),i,i,i,i,i,i,nt,
CC(C)(C)c1ccccc1N=Cc1ccc2ccccc2n1,54,i,i,i,i,i,i,ATG4B conf=74
COc1ccc(Nc2ccnc3ccccc23)cc1,i,i,i,i,i,i,nt,
O=C(CNCCc1ccc(Cl)cc1Cl)NCc1ccco1,41,i,i,i,i,i,i,ATG4B conf=66
O=C(N/N=C/C=C/c1ccccc1[N+](=O)[O-])c1cc(-c2ccccc2)n[nH]1,47,i,i,i,i,i,i,
SMILES,ATG4B inhibitor,PREPL inh,MEKK2mut PB1 HTS,MEKK2 WT-MEK5,UBC13 polyUb,MEKK3 PB1 HTS,PLA2 ctr,others
CN(C)C(CNC(=O)c1ccc(NC(=O)CC#N)cc1)c1ccccc1 (stereo not given),47,i,i,i,i,i,56,
COc1ccc(Br)cc1CN(C)C(=O)c1ccccc1SCC(=O)N1CCCC1,i,nt,nt,nt,nt,nt,nt,
O=S(=O)(c1cccs1)N1CCN(c2ccccc2Cl)CC1,44.9,i,i,i,i,i,63.6,
Cc1cc(C2=NNC(=NC3CC3)SC2)c(C)n1-c1c(C)n(C)n(-c2ccccc2)c1=O,i,i,i,i,i,i,nt,
Cc1cccc(N2N=C(C(=O)O)CCC2=O)c1,i,i,i,i,i,i,nt,
O=C(c1ccc(-n2c(SCc3cccc(F)c3)nc3ccccc3c2=O)cc1)N1CCOCC1,48,i,i,i,i,i,i,ATG4B conf=59
O=C(NCc1cccc(Cl)c1)c1ccc(CS(=O)Cc2ccc(Cl)cc2)o1 (stereo not given),60,i,i,i,i,i,63,
O=C(O)c1ccc(CSc2nc3ccccc3c(=O)n2-c2ccccc2)cc1,41,i,i,i,i,i,59,
CCCOc1ccc(-c2nc(SCc3ccccc3)[nH]c(=O)c2C#N)cc1OC,52,i,i,i,i,i,85,
Cc1cccc(C)c1OCc1cc(C(=O)N2CC3C[C@@H]4CC2C[C@H](C3)C4)no1,52,i,i,i,i,i,69,
CCOC(=O)c1cc2c(=O)n3ccccc3nc2n(C(C)C)c1=NC(=O)c1ccco1,i,i,i,i,i,i,nt,
Cc1cc(C)cc(NC(=O)c2nnn(Cc3cc(C)ccc3C)c2N)c1,57,i,i,i,i,i,78,
CC1=C(c2ccccc2)C=NNCC1=O,i,nt,nt,nt,nt,nt,nt,
CC1CC(C)CN(C(=O)c2ccc(C(=O)c3ccccc3)cc2)C1 (stereo not given),42,i,nt,nt,i,nt,i,ATG4B conf=66
COc1cccc(C2C3=C(N=c4s/c(=C\c5ccc(OCC(=O)O)cc5)c(=O)n42)c2ccccc2CC3)c1 (stereo not given),i,i,i,i,i,i,nt,
O=S(=O)(Cc1ccccc1)C(CCCc1ccccc1)S(=O)(=O)Cc1ccccc1,i,nt,nt,nt,nt,nt,nt,
O=C(c1ccc(COc2ccccc2Br)cc1)N1CCCCCC1,44,i,i,i,i,i,55,
